From PubChem BioAssay (NCI)
Where “and” joins values, the source holds several entries; their conditions need not be identical. Identical values can stand only once. Compounds without any hit were thinned out: in the full panel of roughly 83,000, 20% have a hit.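 Plates (96-well) were seeded with cells, treated with compound at one concentration, and incubated for 48 hours before percent growth was determined.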 Calls of active or inactive are those of the source. The calls were made as follows: active = growth percent below 10; inactive = the rest.

Experiments:
Experiment in all cases: NCI-60 one-dose screen, 48 h (100 = growth as untreated, 0 = no growth, -100 = all killed)
Details in all cases: 10 µM unless noted
[1] = tested on: HCT-15 colon
[2] = tested on: HT29 colon
[3] = tested on: SNB-75 CNS
[4] = tested on: SNB-19 CNS
[5] = tested on: U251 CNS
[6] = tested on: PC-3 prostate
[7] = tested on: SK-MEL-5 melanoma
[8] = tested on: UACC-62 melanoma
[9] = tested on: LOX IMVI melanoma
[10] = tested on: SK-MEL-28 melanoma

| Compound | growth [1] | growth [2] | growth [3] | growth [4] | growth [5] | growth [6] | growth [7] | growth [8] | growth [9] | growth [10] |
| --- | --- | --- | --- | --- | --- | --- | --- | --- | --- | --- |
| O=C1CCN(Cc2ccccc2)C(=S)N1 | 99.2% (inactive) and 98.3% (inactive) | 121% (inactive) and 98% (inactive) | 125% (inactive) and 83.2% (inactive) | 105% (inactive) and 101% (inactive) | 102% (inactive) and 98.7% (inactive) | 92.3% (inactive) | 105% (inactive) and 108% (inactive) | 102% (inactive) and 98.9% (inactive) | 105% (inactive) and 99.7% (inactive) | 126% (inactive) and 107% (inactive) |
| COc1cc(C(=O)c2ccc3c(c2)OCO3)cc(OC)c1OC | 15.6% (inactive) and 27.4% (inactive) | 5.54% (active) and -1.28% (active) | 0.967% (active) and -9.36% (active) | 35.9% (inactive) and 43.1% (inactive) | 24.1% (inactive) and 16.2% (inactive) | 29.3% (inactive) | 18.3% (inactive) and 8.01% (active) | 42.4% (inactive) and 22.9% (inactive) | 24% (inactive) and 44% (inactive) | 46.7% (inactive) and 43.2% (inactive) |
| CNC(=O)c1ccc(C)c(-n2c(C)cc(OCc3ccc(F)cc3F)c(Br)c2=O)c1 | 91% (inactive) and 97.1% (inactive) | 56.4% (inactive) and 76.5% (inactive) | 63.3% (inactive) and 86.1% (inactive) | 75.8% (inactive) and 91.1% (inactive) | 80.1% (inactive) and 78.6% (inactive) | 74.8% (inactive) and 66.5% (inactive) | 56.4% (inactive) and 87.9% (inactive) | 56.5% (inactive) and 73.4% (inactive) | 83.2% (inactive) and 93.6% (inactive) | 104% (inactive) and 97.9% (inactive) |
| CCN(CC)CCCC(C)Nc1cnc(C(=O)Nc2cc(F)cc3cccnc23)cn1 (configuration not stated) | 24.5% (inactive) and -32.9% (active) | 11.8% (inactive) and 5.33% (active) | 65.7% (inactive) and -54.3% (active) | 83.1% (inactive) and -87.9% (active) | 50.3% (inactive) and -76.1% (active) | 61% (inactive) and -52.7% (active) | 70% (inactive) and -92.2% (active) | 0.997% (active) and 17.5% (inactive) | 33.3% (inactive) and -48.5% (active) | 63.2% (inactive) and 22.7% (inactive) |
| Cc1ccc(S(=O)(=O)NCN2C(=O)c3ccccc3C2=O)cc1 | 99.3% (inactive) | 104% (inactive) | 96.9% (inactive) | 111% (inactive) | 103% (inactive) | 102% (inactive) | 112% (inactive) | 111% (inactive) | 109% (inactive) | 111% (inactive) |
| CNC(=O)c1cc(Oc2ccc(NC(=O)Nc3ccc(Cl)c(C(F)(F)F)c3)cc2)ccn1 | 1.74% (active) and 5.49% (active) | -3.38% (active) and 9.81% (active) | -38.9% (active) and 21.8% (inactive) | 13.3% (inactive) and 20.6% (inactive) | 1.89% (active) and 0.072% (active) | 11.6% (inactive) and -9.74% (active) | -73.1% (active) and -56.6% (active) | -49.4% (active) and -25.5% (active) | -14.6% (active) and -55.1% (active) | -15.7% (active) and -26.7% (active) |
| Cn1cc(-c2cc3c(Nc4ccc(CC(=O)Nc5cc(C(C)(C)C)on5)cc4)ncnc3[nH]2)cn1 | 17.5% (inactive) and 34.6% (inactive) | -8.17% (active) and -11.7% (active) | -44.8% (active) and -42.3% (active) | 2.07% (active) and 3.84% (active) | 0.087% (active) and -9.38% (active) | -21.4% (active) and 1.57% (active) | -50.7% (active) and 1.16% (active) | -77.9% (active) and -80% (active) | 1.91% (active) and 2.35% (active) | -20.2% (active) and -18.4% (active) |
| O=C1c2ccccc2C(=O)c2c(NCCNCCO)ccc(NCCNCCO)c21 | 70.2% (inactive) and 75.4% (inactive) and 72.6% (inactive) | 2.99% (active) and 16.2% (inactive) and 14.9% (inactive) | -26.9% (active) and -4.55% (active) and -6.89% (active) | -11% (active) and 14.5% (inactive) and 7.49% (active) | -4.94% (active) and 5.29% (active) | -58.4% (active) and 36.2% (inactive) and 20.3% (inactive) | -50.5% (active) and 7.59% (active) and 3.46% (active) | -73.4% (active) and 10.3% (inactive) and 6.9% (active) | -35.6% (active) and 0.446% (active) and 1.46% (active) | -36.8% (active) and 31.2% (inactive) and 16.9% (inactive) |
| O=C=NC(c1ccccc1)(c1ccccc1)c1ccccc1 | 102% (inactive) | 99.9% (inactive) | 84.7% (inactive) | 107% (inactive) | 99.4% (inactive) | 102% (inactive) | 114% (inactive) | 101% (inactive) | 102% (inactive) | 114% (inactive) |
| Cc1nn(-c2ccc(Cl)cc2)c2ncnc(N/N=C/c3ccccc3O)c12 | 31.9% (inactive) and 27.1% (inactive) | 20.1% (inactive) and 31.1% (inactive) | -15.1% (active) and 35.9% (inactive) | 29.6% (inactive) and 23.7% (inactive) | 13% (inactive) and 11.8% (inactive) | 41.6% (inactive) and 28.1% (inactive) | -62.4% (active) and -60.4% (active) | 13.5% (inactive) and -37.1% (active) | 35.1% (inactive) and 7.4% (active) | 25.2% (inactive) and 14.5% (inactive) |
| COc1ccc(CCN(C)CCCC(C#N)(c2ccc(OC)c(OC)c2)C(C)C)cc1OC (configuration not stated) | 94% (inactive) and 86.4% (inactive) and 101% (inactive) | 79.2% (inactive) and 74.7% (inactive) and 93.8% (inactive) | 65% (inactive) and -24.5% (active) and 86.8% (inactive) | 107% (inactive) and 101% (inactive) and 105% (inactive) | 90.4% (inactive) and 95.2% (inactive) and 99.9% (inactive) | 76.3% (inactive) and 68.4% (inactive) and 95.5% (inactive) | 94% (inactive) and 99.8% (inactive) and 101% (inactive) |  | 92.3% (inactive) and 95.4% (inactive) and 92.7% (inactive) | 106% (inactive) and 99.7% (inactive) |
| CCN(CC)C(=O)c1cccnc1 | 106% (inactive) | 103% (inactive) | 98.7% (inactive) | 105% (inactive) | 96.2% (inactive) | 100% (inactive) | 103% (inactive) |  | 100% (inactive) | 111% (inactive) |
| COc1cc(/C=N/Nc2nc3c([nH]2)c(=O)n(C)c(=O)n3C)ccc1O | 105% (inactive) | 97.7% (inactive) and 110% (inactive) | 86.9% (inactive) and 88% (inactive) | 112% (inactive) and 108% (inactive) |  | 99% (inactive) and 98% (inactive) | 97.9% (inactive) and 104% (inactive) | 91.9% (inactive) and 97.9% (inactive) | 98.2% (inactive) and 116% (inactive) | 108% (inactive) and 107% (inactive) |
| CCN(CC)CCCC(C)N(Cc1ccccc1)CC(O)c1ccc(Cl)cc1 (configuration not stated) | 101% (inactive) and 97.9% (inactive) | 108% (inactive) and 92.5% (inactive) | 109% (inactive) and 90.6% (inactive) | 109% (inactive) and 107% (inactive) | 105% (inactive) and 102% (inactive) | 87.7% (inactive) and 93.2% (inactive) | 100% (inactive) and 105% (inactive) | 95.8% (inactive) and 106% (inactive) | 99.7% (inactive) and 97.5% (inactive) | 109% (inactive) and 106% (inactive) |
